# According to the supplement of paper PMC10681739:
# Molecular target: RUNX1 (UniProt Q01196)
# Experiment: RUNX1 binding intensity (PBM fluorescence), RUNX1 alone (arbitrary fluorescence units); higher = stronger binding
# Details: RUNX1 concentration 2 nM; ETS1 concentration 0 nM
# Method: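 Cooperative gcPBM on 36-bp genomic probes with neighbouring ETS1 and RUNX1 sites. Recombinant human RUNX1 (2 nM) was incubated alone or with ETS1 (25 nM) and detected with anti-RUNX1 antibody plus Alexa488 secondary. Values are medians over 4 replicate spots; the RUNX1+ETS1 data were normalised to the RUNX1-only data. The probes sit in constant array flanks that are not printed.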
# 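Wherever RUNX1 binding intensity (PBM fluorescence), RUNX1 alone is given: Full-length recombinant human RUNX1 bound to double-stranded 36-bp genomic probes on a high-density microarray, scored as Alexa488 fluorescence per spot via anti-RUNX1 antibody, median of four replicate spots.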
# Chain of RUNX1 (Q01196 whole entry): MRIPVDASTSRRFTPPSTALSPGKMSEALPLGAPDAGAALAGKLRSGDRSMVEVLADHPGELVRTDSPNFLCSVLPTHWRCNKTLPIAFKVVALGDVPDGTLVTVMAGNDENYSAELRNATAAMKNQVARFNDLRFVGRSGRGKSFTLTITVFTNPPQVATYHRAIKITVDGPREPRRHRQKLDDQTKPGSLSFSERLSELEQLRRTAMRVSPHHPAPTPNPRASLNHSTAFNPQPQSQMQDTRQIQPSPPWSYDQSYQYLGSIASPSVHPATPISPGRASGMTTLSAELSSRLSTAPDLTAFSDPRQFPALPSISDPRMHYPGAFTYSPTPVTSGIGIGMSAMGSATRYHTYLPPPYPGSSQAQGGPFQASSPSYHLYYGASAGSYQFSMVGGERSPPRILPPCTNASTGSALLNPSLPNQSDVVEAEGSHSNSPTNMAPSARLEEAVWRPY
row,Sequence,RUNX1 binding intensity
1,CCCTGGACGGGAAGCGGCGGCCAGATCCGCAAGCCC,808
2,ACCACACTTCCCAGGAGTCTCTGCGGCCGCGCGGAG,938
3,AGGAAACCACAAGTTATTCCCTGCAAAGGTCTTGAT,3320
4,AGCTCTAAGGTTCCGCCTGCGGGCAGCAAGCGGAGG,920
5,GCACCACCGGAAGTAGGGCTCAACCACCGCTCATTT,1000
6,CTTGCTTAACGCTTCCTGAGGGGTGGTTTGGGTTTT,837
7,GCGGCTTTGTACGGAAACCCACACACATTGTTATTT,984
8,TTAACTCCACGGAAGAATAAACCACCACCGCTCACC,1080
9,TCCGCCCGCGGATGCTGAGAACCGCAGCTGCACAAG,948
10,GGCGGTGCACTCTGGGAAATGTGGTTTTCGCGGCGC,1090
11,ACTCACACCACGGAAACTGCGGCTCGGCAGGCTGAG,808
12,GCCAAGGCCTTCCGCCGAGTTGGTTTTTGGGTTGTT,867
13,CTCTCACTTCCCGTGTGAGAAAAACCACAGAAAAGC,1890
14,CCGCCCCCGGACGGTCACAGCACCCAAACCGCAGGC,2740
15,GAGAACTTCCGGTGCGCTCCCCGGGACTGCGGTCCC,729
16,GCTGCCACTTCCCTTGCTTATTTCATGTGGTTTGGA,1230
17,CTTTCTGGTTTCCTTCCTTTTTGGTTTTGGTTTCAT,1630

# Molecular target: RUNX1 (UniProt Q01196)
# Experiment: TF binding intensity (PBM fluorescence), negative control probe (arbitrary fluorescence units); higher = stronger binding
# Details: not given
# Method: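 gcPBM negative-control 36-bp genomic probes lacking TF binding sites. Each was incubated with recombinant human ETS1 or RUNX1 alone and detected by antibody fluorescence. Values are medians over replicate spots (4 spots for the ETS1-RUNX1 arrays, 3 for the ETS1-ETS1 array). The probes sit in constant array flanks that are not printed.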
row,Sequence,TF binding intensity
1,CAACGTTCTTCTGTTCTTCCGTCTGTCGACCGAACT (protein concentration 2 nM),945
2,ACCCCATTTCAGTCATTTCCTGCTGCAACTAAGTCA (protein concentration 2 nM),1070
3,CCTTTTTCGCCTCCTTTTCCTGCCCCAAGACTAGAG (protein concentration 2 nM),1290
4,ATTTCTGTGCAGTCACTTCCTCTTCTTAGGTCATAG (protein concentration 2 nM),1010
5,GGGTGCAGAAGCCAGCGGAAGCGGAGCGCTACAAGC (protein concentration 2 nM),784
6,TGGGCGGGGAGAGGACGGAAGGAGTAGGCTTCGGGA (protein concentration 2 nM),1020
7,ATCAAGGCGCGGCGGCGGAAAAATGTGAAATGGCTT (protein concentration 2 nM),920
8,TCCAGGGCCACCCCATTTCCTGCCCTCAGCACTTCG (protein concentration 2 nM),929
9,AGGAGGAGATGGGACAGGAAGGAATAGATGGGAGCA (protein concentration 2 nM),1720
10,ACAGTTGCTCCGTCTCTTCCTGTGTCTGGCTTTATT (protein concentration 2 nM),876
11,CTCCCTTGCTCACAACTTCCTCTTGCTGTCTGCTTC (protein concentration 2 nM),1170
12,TCTGGACGATGCAGTTTTCCGGTATACGCGACGCTA (protein concentration 2 nM),727
13,GGGAGAGATGGGGCGCGGAAGGAACGAGGCGGGACG (protein concentration 2 nM),1350
14,CTTCTGTCTCCAAAACGGAAATAATAACTTGAGATT (protein concentration 2 nM),989
15,TCGGCGGCGGAGCACCGGAAGTTCTGCAGCACTGGC (protein concentration 2 nM),880
16,ACGCTGCGCATGCGCCGGAAGTTGCAGCCGTGAAGC (protein concentration 2 nM),811
17,TTGCCCGTCACTTGAGTTCCGCCTCCTCTGCTCCTC (protein concentration 2 nM),922
18,GGGCCTGCGCGCGCACTTCCGCTCTCCCCTCCGGCT (protein concentration 2 nM),759
19,GTCCAGGCAAGAAACAGGAAGTGTGTCATGCACAGA (protein concentration 2 nM),870
20,GTGTTTTGCAGCGAAAGGAAATCTCGCTCTTCGGAA (protein concentration 2 nM),882
21,AATTCTGGGGAGCGAAGGAAATTGGCTTTCGAGGCG (protein concentration 2 nM),1200
22,CTGATTCACTGCCCTCTTCCGCTCTGAGGCGTCGCC (protein concentration 2 nM),1030
23,ACGGCAAGTAAAGTGTTTCCGGCTCAGGTGTCATGG (protein concentration 2 nM),852
